# Measured values from ChEMBL document CHEMBL3988442, “University of Dundee, Small-Polar-MMV Screening Library” (2021).
# For some of these results: Results with a measured potency or affinity are listed apart.
# Assays:
# Set-up in all cases: scale not given: direction of the effect not stated beside the values
# [1] = molecular target: Protein translocase subunit SecA (Escherichia coli (strain K12)) (UniProt P10408); experiment: Assay to Identify E. coli SecA ATPase Inhibitors; type: functional; details: 30 µM
# [2] = molecular target: T1, Ubiquitin-activating enzyme e1, putative (Leishmania donovani (strain BPK282A1)) (UniProt E9BSI1); experiment: Leishmania donovani Ubiquitin Activating Enzyme (LdE1); type: functional; details: 30 µM
# T1 sequence (whole entry): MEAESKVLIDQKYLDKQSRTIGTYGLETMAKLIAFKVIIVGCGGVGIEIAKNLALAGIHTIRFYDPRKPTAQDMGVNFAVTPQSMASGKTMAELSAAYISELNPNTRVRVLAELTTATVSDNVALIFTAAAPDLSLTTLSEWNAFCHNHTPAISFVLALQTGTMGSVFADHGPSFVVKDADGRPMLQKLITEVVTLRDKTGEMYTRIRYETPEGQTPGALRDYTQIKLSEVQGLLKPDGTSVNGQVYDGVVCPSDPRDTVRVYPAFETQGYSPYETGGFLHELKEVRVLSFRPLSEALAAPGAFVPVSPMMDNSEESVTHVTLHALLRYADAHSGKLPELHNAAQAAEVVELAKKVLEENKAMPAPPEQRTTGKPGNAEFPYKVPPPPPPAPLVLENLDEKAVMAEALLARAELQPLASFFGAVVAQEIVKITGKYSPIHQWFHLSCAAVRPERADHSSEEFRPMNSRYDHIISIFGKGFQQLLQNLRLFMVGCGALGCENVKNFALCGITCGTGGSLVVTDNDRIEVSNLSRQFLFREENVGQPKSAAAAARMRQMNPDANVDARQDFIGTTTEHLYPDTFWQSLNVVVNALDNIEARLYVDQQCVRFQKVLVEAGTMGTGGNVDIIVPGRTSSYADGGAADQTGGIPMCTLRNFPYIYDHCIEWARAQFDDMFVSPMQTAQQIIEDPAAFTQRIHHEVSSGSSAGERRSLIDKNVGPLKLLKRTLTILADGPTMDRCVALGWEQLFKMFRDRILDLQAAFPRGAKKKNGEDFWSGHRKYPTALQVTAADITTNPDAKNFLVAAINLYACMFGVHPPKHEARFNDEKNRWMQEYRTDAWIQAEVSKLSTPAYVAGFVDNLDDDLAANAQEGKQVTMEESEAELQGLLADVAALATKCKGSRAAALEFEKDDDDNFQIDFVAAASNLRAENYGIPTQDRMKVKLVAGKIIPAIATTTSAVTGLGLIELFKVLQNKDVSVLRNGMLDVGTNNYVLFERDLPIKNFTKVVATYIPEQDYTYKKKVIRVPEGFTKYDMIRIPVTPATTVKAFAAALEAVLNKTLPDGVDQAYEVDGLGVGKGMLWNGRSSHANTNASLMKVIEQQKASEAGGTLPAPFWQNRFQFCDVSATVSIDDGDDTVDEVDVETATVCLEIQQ
# [3] = molecular target: AMP-activated protein kinase, AMPK (Homo sapiens) (UniProt P54646+O43741+P54619+Q9UGJ0+Q9Y478+Q13131+Q9UGI9); experiment: AMP-dependent Kinase enzyme assay. An in vitro enzyme assay that detects ADP turnover that is directly proportional to AMPK activity. This uses naive AMPK that is activated during the assay with MK-8722; type: functional; details: 30 µM
# [4] = molecular target: Sialic acid-binding Ig-like lectin 9 (Homo sapiens) (UniProt Q9Y336); experiment: Hs-Siglec9 ALPHAscreen SOP 20170721; details: 10 µM
# [5] = system: Trypanosoma cruzi; experiment: Trypanosoma cruzi phosphomannomutase and mannose-1-phosphate guanylyltransferase assay; type: functional; details: 10 µM
# [6] = molecular target: T2, Arginase-2, mitochondrial (Homo sapiens) (UniProt P78540); experiment: in vitro enzyme assay to detect the production of urea directly proportional to the activity of Arginase II; type: functional; details: 33.3 µM; also: in the data most compounds retested in dose-response had high values
# T2 sequence (whole entry): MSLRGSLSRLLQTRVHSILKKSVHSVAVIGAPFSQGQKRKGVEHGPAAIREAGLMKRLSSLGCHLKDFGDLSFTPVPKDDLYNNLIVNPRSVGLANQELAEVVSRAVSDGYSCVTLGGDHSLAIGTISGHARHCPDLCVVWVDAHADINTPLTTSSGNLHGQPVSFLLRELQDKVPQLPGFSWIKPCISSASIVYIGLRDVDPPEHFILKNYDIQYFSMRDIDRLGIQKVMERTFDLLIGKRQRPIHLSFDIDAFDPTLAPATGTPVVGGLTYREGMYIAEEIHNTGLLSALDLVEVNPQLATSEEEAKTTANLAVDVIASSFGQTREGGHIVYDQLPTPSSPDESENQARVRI
# [7] = molecular target: T3, Proteasome subunit beta (Trypanosoma cruzi) (UniProt O96673); experiment: Trypanosoma cruzi proteasome chymotrypsin-like activity (TcProtChymo) assay.; also: in the data most compounds retested in dose-response had high values; type: functional; details: 9.37 µM
# T3 sequence (whole entry): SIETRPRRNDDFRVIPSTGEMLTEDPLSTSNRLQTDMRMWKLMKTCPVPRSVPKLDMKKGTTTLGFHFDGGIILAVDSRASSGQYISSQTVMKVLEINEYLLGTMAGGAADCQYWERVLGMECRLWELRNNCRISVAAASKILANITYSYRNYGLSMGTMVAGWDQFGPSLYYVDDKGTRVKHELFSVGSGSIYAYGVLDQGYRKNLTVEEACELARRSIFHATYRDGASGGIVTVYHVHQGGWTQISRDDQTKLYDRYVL
# [8] = species on record: Homo sapiens; experiment: To identify inhibition of the IFN signalling (Jak-Stat) pathway via expression of an eGFP reporter gene under the control of an IFN-stimulated response element (ISRE) containing MxA promoter.; type: functional; details: 30 µM
# [9] = molecular target: T4, Tyrosyl-tRNA synthetase, putative (Trypanosoma cruzi (strain CL Brener)) (UniProt Q4DSP6); experiment: Trypanosoma cruzi tyrosyl tRNA synthetase (TcYRS) _High Tyrosine SOP; type: functional; details: 30 µM; also: in the data most compounds retested in dose-response had high values
# T4 sequence (whole entry): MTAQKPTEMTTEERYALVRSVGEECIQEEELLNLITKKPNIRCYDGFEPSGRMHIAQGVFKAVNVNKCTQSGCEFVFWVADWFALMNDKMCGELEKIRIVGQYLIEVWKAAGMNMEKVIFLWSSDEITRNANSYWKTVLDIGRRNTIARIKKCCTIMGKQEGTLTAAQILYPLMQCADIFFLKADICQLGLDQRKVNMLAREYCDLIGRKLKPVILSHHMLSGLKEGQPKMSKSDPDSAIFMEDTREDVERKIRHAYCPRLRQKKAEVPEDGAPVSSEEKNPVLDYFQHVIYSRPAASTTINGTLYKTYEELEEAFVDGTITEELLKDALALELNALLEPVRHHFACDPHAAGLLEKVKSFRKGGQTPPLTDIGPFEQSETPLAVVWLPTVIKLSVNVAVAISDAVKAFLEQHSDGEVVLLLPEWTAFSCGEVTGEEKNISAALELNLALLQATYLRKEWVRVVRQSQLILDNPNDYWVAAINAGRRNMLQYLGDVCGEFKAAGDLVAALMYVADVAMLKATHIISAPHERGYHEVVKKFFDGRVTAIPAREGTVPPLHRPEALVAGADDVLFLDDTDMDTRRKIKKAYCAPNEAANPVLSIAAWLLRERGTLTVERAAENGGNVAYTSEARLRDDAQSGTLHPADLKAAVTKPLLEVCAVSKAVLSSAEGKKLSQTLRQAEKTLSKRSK
# [10] = molecular target: T4, Tyrosyl-tRNA synthetase, putative (Trypanosoma cruzi (strain CL Brener)); experiment: Trypanosoma cruzi tyrosyl tRNA synthetase (TcYRS) SOP; type: functional; details: 30 µM
# [11] = molecular target: Chromo domain-containing protein 1 (Saccharomyces cerevisiae (strain ATCC 204508 / S288c) (Baker's yeast)) (UniProt P32657); experiment: ScCHD-1 Enzyme Inhibition Assay; type: functional; details: 30 µM; also: in the data most compounds retested in dose-response had high values
# Chromo domain-containing protein 1 (Saccharomyces cerevisiae (strain ATCC 204508 / S288c) (Baker's yeast)), sequence (P32657 whole entry, the tested form may be a part): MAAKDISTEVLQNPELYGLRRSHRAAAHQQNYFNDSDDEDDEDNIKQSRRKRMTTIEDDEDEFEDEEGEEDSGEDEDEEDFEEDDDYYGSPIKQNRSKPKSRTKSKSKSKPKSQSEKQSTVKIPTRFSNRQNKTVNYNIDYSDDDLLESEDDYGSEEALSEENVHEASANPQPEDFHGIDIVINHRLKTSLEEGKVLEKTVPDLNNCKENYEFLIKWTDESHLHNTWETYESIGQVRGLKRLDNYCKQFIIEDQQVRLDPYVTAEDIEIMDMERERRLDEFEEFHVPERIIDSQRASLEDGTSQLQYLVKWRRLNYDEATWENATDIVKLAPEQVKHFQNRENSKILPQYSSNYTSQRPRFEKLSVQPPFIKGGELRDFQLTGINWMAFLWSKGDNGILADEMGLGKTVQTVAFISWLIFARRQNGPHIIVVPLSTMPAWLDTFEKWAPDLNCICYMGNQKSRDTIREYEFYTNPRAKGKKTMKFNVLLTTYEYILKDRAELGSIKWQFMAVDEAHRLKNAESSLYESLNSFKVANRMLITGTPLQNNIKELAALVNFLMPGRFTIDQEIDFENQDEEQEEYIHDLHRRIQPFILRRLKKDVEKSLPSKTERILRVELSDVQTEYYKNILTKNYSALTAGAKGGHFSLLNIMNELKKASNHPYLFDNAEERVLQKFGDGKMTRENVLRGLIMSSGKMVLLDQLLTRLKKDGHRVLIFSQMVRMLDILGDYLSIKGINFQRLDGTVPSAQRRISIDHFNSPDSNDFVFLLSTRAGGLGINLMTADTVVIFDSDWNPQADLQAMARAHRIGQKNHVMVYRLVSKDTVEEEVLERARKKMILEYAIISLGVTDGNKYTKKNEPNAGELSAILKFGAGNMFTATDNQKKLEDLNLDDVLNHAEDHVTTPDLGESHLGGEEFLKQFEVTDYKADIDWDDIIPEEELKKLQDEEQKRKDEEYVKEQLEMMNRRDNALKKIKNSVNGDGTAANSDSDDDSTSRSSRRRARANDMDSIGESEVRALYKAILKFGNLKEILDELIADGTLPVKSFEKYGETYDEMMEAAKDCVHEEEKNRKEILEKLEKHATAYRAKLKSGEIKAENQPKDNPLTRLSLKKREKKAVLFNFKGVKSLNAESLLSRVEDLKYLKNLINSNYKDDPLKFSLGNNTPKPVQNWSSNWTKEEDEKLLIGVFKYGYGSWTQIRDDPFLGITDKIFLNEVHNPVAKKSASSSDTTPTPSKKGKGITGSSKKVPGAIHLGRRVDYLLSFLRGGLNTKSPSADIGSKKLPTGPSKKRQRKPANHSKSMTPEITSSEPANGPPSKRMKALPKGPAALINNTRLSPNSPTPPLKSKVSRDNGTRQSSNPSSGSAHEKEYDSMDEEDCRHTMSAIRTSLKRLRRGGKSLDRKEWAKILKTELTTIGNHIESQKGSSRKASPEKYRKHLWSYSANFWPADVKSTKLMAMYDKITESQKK
# Sialic acid-binding Ig-like lectin 9 (Homo sapiens), sequence (Q9Y336 whole entry): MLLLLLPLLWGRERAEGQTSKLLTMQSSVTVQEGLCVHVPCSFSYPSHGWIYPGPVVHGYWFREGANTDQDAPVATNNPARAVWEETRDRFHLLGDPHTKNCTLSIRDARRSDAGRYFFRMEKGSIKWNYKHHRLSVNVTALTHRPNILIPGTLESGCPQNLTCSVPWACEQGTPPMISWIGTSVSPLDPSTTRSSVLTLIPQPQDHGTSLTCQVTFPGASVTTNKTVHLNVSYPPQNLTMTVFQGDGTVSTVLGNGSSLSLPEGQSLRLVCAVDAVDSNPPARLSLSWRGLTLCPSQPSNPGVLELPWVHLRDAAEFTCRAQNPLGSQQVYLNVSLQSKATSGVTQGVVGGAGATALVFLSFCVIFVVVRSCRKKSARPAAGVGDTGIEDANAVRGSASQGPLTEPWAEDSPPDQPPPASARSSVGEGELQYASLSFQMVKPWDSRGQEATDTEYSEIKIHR
# Protein translocase subunit SecA (Escherichia coli (strain K12)), sequence (P10408 whole entry): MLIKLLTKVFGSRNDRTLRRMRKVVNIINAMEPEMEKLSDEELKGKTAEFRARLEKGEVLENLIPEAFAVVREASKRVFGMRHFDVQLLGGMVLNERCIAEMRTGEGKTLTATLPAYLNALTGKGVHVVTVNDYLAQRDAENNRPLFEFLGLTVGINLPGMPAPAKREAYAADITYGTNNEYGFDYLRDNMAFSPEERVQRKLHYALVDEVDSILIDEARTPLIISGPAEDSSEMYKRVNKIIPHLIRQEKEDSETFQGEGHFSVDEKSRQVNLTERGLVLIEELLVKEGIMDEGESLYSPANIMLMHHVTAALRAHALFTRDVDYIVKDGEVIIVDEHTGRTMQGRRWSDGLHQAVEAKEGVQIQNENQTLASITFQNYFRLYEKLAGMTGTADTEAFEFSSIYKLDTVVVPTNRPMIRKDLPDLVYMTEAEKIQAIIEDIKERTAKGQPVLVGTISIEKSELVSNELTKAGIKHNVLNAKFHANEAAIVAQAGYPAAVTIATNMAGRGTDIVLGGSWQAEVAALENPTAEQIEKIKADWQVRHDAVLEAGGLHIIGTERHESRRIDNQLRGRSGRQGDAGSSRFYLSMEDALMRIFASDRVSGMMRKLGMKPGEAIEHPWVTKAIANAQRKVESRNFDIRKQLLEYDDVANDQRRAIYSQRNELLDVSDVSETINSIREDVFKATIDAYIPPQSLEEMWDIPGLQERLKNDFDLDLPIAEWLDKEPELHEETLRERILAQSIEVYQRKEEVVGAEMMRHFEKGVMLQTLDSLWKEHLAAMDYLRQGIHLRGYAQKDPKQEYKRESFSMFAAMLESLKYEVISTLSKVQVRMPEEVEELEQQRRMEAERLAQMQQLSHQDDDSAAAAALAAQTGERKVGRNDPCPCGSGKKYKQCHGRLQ
Structure (SMILES),Percent Effect [1] [%],Percent Effect [2] [%],Percent Effect [3] [%],Percent Effect [4] [%],Percent Effect [5] [%],Percent Effect [6] [%],Percent Effect [7] [%],Percent Effect [8] [%],Percent Effect [9] [%],Percent Effect [10] [%],Percent Effect [11] [%]
COc1cc(CNc2cnn(C)c2)cc2c1OCCO2,-3.52,-13.2,-22.5,3.9,1.5,-1.15,4.68,-1.15,-13.2,-14.6,-4.73
CCn1cc(NC(=O)NCC(O)CN2CCCCC2)cn1 (stereo not drawn),-2.01,5.2,2.67,12.4,1.27,4,0.404,15.9,0,2.35,-9.62
Cc1cc(C2CCCN2C(=O)NCc2cccc(F)c2)on1 (stereo not drawn),-3.25,8,-2.75,0.538,-1.07,1.56,16.2,10.1,8.2,13.6,-5.2
CSc1ncc(C(=O)N2C[C@H]3CC[C@@H]2CN(Cc2ccccc2)C3)cn1,0.697,2.74,22.7,-2.06,-6.66,2.27,11,4.63,6.45,10,0.291
CCc1nc(C2CCCN2CC(=O)Nc2c(C)nn(C)c2C)no1 (stereo not drawn),-2.75,0,-6.03,-5.34,-0.979,-0.455,7.81,10.6,1.07,2.5,1.02
CCc1nc(CN(C)C2CCN(CCn3cc(C#N)cn3)C2)no1 (stereo not drawn),1.6,13.5,-2.36,-1.05,-7.64,-13.6,17.5,23.4,4.43,6.17,-5.98
O=C(NCCc1nnc2n1CCC2)NCC1(c2cccc(F)c2)CC1,-7.67,-5.26,5.7,-1.62,2.43,0,-1.44,-9.73,2.13,5.2,1.42
N#Cc1ccnc(N2CCN(CC(O)c3cccc(F)c3)CC2)c1 (stereo not drawn),-4.31,2.7,0.651,-0.828,-3.42,3.72,2.83,-1.26,5.38,11.1,-2.53
